# How the values were obtained:
# Test in all cases: protein-binding microarray (PBM); PBM: ~300 nM protein, 6 mM HEPES pH 7.8, 80 mM KCl, 0.5 mM EDTA, 0.5 mM EGTA, 6% glycerol, 35 ng/ul poly-dIdC, 1% milk, 1 h, room temperature; Ap Aiptasia and Nv Nematostella (sea anemones) / Co Capsaspora / Aq Amphimedon (sponge) / Dm Drosophila / Hu human; RHD is the Rel homology domain; high values mean tight binding
# Conditions in all cases: dsDNA, one strand shown
# GST-Dm-Relish = molecular target: T1, GST-Dm-Relish (Drosophila melanogaster, UniProt Q94527 99-473)
# T1 sequence: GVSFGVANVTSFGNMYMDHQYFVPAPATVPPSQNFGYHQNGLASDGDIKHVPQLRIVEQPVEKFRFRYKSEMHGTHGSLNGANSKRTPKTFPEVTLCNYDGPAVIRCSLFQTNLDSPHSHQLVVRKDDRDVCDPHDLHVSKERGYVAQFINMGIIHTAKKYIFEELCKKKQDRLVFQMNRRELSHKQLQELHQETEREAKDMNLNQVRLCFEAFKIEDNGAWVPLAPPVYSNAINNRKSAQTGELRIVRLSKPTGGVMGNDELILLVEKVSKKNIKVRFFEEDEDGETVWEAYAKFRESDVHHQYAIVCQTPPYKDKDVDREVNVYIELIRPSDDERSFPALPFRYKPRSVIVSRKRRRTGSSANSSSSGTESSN
# GST-Aq-NF-kB = molecular target: T2, GST-Aq-NF-kB (Amphimedon queenslandica, UniProt A9Y5G7 2-389)
# T2 sequence: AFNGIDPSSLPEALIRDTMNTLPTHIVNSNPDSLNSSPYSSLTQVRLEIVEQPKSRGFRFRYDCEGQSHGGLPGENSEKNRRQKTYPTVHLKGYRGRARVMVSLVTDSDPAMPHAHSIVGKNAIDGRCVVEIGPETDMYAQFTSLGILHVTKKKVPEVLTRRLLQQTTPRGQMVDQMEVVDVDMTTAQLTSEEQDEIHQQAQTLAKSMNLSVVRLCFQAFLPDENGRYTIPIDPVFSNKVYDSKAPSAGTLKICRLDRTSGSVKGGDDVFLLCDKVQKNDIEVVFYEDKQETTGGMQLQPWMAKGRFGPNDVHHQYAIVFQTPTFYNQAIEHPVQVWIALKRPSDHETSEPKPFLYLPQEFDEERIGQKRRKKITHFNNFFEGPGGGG
# GST-Ap-NF-kB RHD = molecular target: T3, GST-Ap-NF-kB RHD (Exaiptasia pallida (Aiptasia), UniProt A0A913YAJ5 2-422)
# T3 sequence: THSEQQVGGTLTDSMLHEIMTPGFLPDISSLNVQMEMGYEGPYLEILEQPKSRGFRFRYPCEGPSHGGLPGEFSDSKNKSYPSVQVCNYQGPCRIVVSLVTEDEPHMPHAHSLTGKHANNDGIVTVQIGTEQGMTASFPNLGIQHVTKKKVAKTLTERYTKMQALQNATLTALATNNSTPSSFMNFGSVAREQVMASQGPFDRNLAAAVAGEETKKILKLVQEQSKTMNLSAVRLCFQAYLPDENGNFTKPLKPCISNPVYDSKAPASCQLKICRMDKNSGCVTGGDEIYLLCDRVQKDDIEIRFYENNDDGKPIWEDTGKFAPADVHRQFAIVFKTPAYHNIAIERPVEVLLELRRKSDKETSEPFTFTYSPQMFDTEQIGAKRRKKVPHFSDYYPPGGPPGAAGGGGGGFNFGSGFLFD
sequence,measurement,setting,value
CCGATTAACATCAATGGAATTCCTGATGTTAATCGGGTCTTGATTCGCTTGACGCTGCTG,binding signal,GST-Dm-Relish,3.2 z-score
same,binding signal,GST-Aq-NF-kB,1.5 z-score
CCGATTAACATCAGGAAAATCCATGATGTTAATCGGGTCTTGATTCGCTTGACGCTGCTG,binding signal,GST-Dm-Relish,1.26 z-score
same,binding signal,GST-Aq-NF-kB,2.69 z-score
CCGATTAACATCAGGGCAAGTACTGATGTTAATCGGGTCTTGATTCGCTTGACGCTGCTG,binding signal,GST-Dm-Relish,1.44 z-score
same,binding signal,GST-Aq-NF-kB,2.28 z-score
CCGATTAACATCACCGGATTTCCTGATGTTAATCGGGTCTTGATTCGCTTGACGCTGCTG,binding signal,GST-Dm-Relish,1.86 z-score
same,binding signal,GST-Aq-NF-kB,1.54 z-score
CCGATTAACATCAAAAATTTCCTTGATGTTAATCGGGTCTTGATTCGCTTGACGCTGCTG,binding signal,GST-Dm-Relish,1.94 z-score
same,binding signal,GST-Aq-NF-kB,2.1 z-score
CCGATTAACATCAATAAAATTCCTGATGTTAATCGGGTCTTGATTCGCTTGACGCTGCTG,binding signal,GST-Dm-Relish,1.81 z-score
same,binding signal,GST-Aq-NF-kB,1.79 z-score
CCGATTAACATCAAAAAAATTTCTGATGTTAATCGGGTCTTGATTCGCTTGACGCTGCTG,binding signal,GST-Dm-Relish,1.41 z-score
same,binding signal,GST-Aq-NF-kB,1.23 z-score
CCGATTAACATCAGGTAACTACCTGATGTTAATCGGGTCTTGATTCGCTTGACGCTGCTG,binding signal,GST-Dm-Relish,3.08 z-score
same,binding signal,GST-Aq-NF-kB,3.17 z-score
CCGATTAACATCAAAAATTCCGTTGATGTTAATCGGGTCTTGATTCGCTTGACGCTGCTG,binding signal,GST-Dm-Relish,1.08 z-score
same,binding signal,GST-Aq-NF-kB,2.1 z-score
CCGATTAACATCAACGGAAATCCTGATGTTAATCGGGTCTTGATTCGCTTGACGCTGCTG,binding signal,GST-Dm-Relish,1.24 z-score
same,binding signal,GST-Aq-NF-kB,1.17 z-score
CCGATTAACATCAGAGGATTTCCTGATGTTAATCGGGTCTTGATTCGCTTGACGCTGCTG,binding signal,GST-Dm-Relish,1.74 z-score
same,binding signal,GST-Aq-NF-kB,1.55 z-score
CCGATTAACATCAGGACTTTACATGATGTTAATCGGGTCTTGATTCGCTTGACGCTGCTG,binding signal,GST-Dm-Relish,6.1 z-score
same,binding signal,GST-Aq-NF-kB,1.25 z-score
CCGATTAACATCACGGACTTTCCTGATGTTAATCGGGTCTTGATTCGCTTGACGCTGCTG,binding signal,GST-Dm-Relish,2.95 z-score
same,binding signal,GST-Aq-NF-kB,5.31 z-score
CCGATTAACATCAGGAAAATTTATGATGTTAATCGGGTCTTGATTCGCTTGACGCTGCTG,binding signal,GST-Dm-Relish,1.44 z-score
same,binding signal,GST-Aq-NF-kB,1.26 z-score
CCGATTAACATCAGGAAAGGCCATGATGTTAATCGGGTCTTGATTCGCTTGACGCTGCTG,binding signal,GST-Dm-Relish,1.29 z-score
same,binding signal,GST-Aq-NF-kB,1.31 z-score
CCGATTAACATCACGTACTTTCCTGATGTTAATCGGGTCTTGATTCGCTTGACGCTGCTG,binding signal,GST-Dm-Relish,4.78 z-score
same,binding signal,GST-Aq-NF-kB,2.39 z-score
CCGATTAACATCAGAAATTTCCATGATGTTAATCGGGTCTTGATTCGCTTGACGCTGCTG,binding signal,GST-Dm-Relish,1.25 z-score
same,binding signal,GST-Aq-NF-kB,1.68 z-score
CCGATTAACATCAGGAAACCCACTGATGTTAATCGGGTCTTGATTCGCTTGACGCTGCTG,binding signal,GST-Dm-Relish,3.86 z-score
same,binding signal,GST-Aq-NF-kB,1.01 z-score
CCGATTAACATCAATAAATTTCCTGATGTTAATCGGGTCTTGATTCGCTTGACGCTGCTG,binding signal,GST-Dm-Relish,1.55 z-score
same,binding signal,GST-Aq-NF-kB,1.86 z-score
CCGATTAACATCAGCGGAAATCCTGATGTTAATCGGGTCTTGATTCGCTTGACGCTGCTG,binding signal,GST-Dm-Relish,1.26 z-score
same,binding signal,GST-Aq-NF-kB,1.07 z-score
CCGATTAACATCAGAAATTTTCCTGATGTTAATCGGGTCTTGATTCGCTTGACGCTGCTG,binding signal,GST-Dm-Relish,1.39 z-score
same,binding signal,GST-Aq-NF-kB,1.31 z-score
CCGATTAACATCAAAAAATCTCCTGATGTTAATCGGGTCTTGATTCGCTTGACGCTGCTG,binding signal,GST-Dm-Relish,1.02 z-score
same,binding signal,GST-Aq-NF-kB,1.21 z-score
CCGATTAACATCAGTACTTTCCATGATGTTAATCGGGTCTTGATTCGCTTGACGCTGCTG,binding signal,GST-Dm-Relish,5.35 z-score
same,binding signal,GST-Aq-NF-kB,1.95 z-score
CCGATTAACATCACGGAAAAACCTGATGTTAATCGGGTCTTGATTCGCTTGACGCTGCTG,binding signal,GST-Dm-Relish,2.16 z-score
same,binding signal,GST-Aq-NF-kB,3.55 z-score
CCGATTAACATCAGGAAATACCATGATGTTAATCGGGTCTTGATTCGCTTGACGCTGCTG,binding signal,GST-Dm-Relish,3.07 z-score
same,binding signal,GST-Aq-NF-kB,3.27 z-score
CCGATTAACATCAAGGATTTTCCTGATGTTAATCGGGTCTTGATTCGCTTGACGCTGCTG,binding signal,GST-Dm-Relish,1.44 z-score
same,binding signal,GST-Aq-NF-kB,3.08 z-score
CCGATTAACATCAGGAAAGACCATGATGTTAATCGGGTCTTGATTCGCTTGACGCTGCTG,binding signal,GST-Dm-Relish,1.35 z-score
same,binding signal,GST-Aq-NF-kB,1.49 z-score
CCGATTAACATCACCCACCGATTTGATGTTAATCGGGTCTTGATTCGCTTGACGCTGCTG,binding signal,GST-Ap-NF-kB RHD,1.07 z-score
CCGATTAACATCACGGGCATTCCTGATGTTAATCGGGTCTTGATTCGCTTGACGCTGCTG,binding signal,GST-Dm-Relish,2.37 z-score
same,binding signal,GST-Aq-NF-kB,3.21 z-score

# — article PMC5700166
